Bioassay records: PubChem BioAssay, National Center for Advancing Translational Sciences (NCATS)
HPGD block = HPGD (human) dehydrogenase inhibition | P15428 | purified HPGD, NADH fluorescence kinetic, PGE2 substrate | Potency, µM, for the others: top-dose activity change, negative = inhibition, hits mostly inhibitors | 4.3% of 150,000 active
Target sequence (P15428 whole entry, looked up): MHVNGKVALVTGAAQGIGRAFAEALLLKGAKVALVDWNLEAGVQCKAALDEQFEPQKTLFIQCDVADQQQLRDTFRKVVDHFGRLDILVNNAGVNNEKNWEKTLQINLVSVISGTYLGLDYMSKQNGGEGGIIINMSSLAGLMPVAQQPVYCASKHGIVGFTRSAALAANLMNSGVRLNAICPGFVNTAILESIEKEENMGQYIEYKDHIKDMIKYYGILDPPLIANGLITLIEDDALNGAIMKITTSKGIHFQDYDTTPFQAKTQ
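20 nM HPGD preincubated 15 min at room temperature with compound in 50 mM Tris-HCl pH 8, 0.01% Tween 20. Started with 1 mM NAD+ and 30 uM prostaglandin E2; NADH fluorescence (360/450 nm) read 5 times over 30-s intervals, last minus first.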
ALDH1A1 inh = blocks purified human ALDH1A1 activity; 7.3% of 220,000 active; Potency, µM (series often up to 75.3 µM), for inactives: at the highest dose activity, negative = inhibition, actives largely listed as inhibitors; AID 1030; Purified ALDH1A1, NADH fluorescence, propionaldehyde substrate; P00352;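 note: plate controls were no enzyme wells and a reference inhibitor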
Target sequence (P00352 whole entry, looked up): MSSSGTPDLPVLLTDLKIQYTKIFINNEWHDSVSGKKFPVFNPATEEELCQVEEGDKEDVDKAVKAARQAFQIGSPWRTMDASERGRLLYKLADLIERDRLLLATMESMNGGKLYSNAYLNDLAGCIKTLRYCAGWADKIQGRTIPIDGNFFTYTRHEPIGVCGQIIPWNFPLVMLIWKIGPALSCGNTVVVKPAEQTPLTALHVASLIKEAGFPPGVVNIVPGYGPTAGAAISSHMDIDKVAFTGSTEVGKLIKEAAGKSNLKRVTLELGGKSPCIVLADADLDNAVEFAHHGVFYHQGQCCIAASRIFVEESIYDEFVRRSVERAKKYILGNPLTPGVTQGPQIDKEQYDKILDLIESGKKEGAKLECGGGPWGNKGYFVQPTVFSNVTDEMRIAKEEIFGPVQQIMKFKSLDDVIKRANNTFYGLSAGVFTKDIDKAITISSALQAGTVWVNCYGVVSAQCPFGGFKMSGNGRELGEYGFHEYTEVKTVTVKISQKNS
IMPase Li inh = membrane-permeable IMPase blocker, potentiated with lithium. CHO-M1 cells, IP1 TR-FRET (IP-One), carbachol + lithium. Potency, µM (highest dose often 59.4 µM), inactives show at the top dose activity, negative = IMPase inhibition, actives largely listed as inhibitors. 0.35% of 210,000 active; active = well fitted curve in the direction sought with a large enough effect; inconclusive = small, poorly fitted or top-dose-only effect, or another doubt; inactive = no such curve, though single readings can be large; an effect the other way counts as inactive or inconclusive;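 note: IP1 builds up when IMPase is blocked and the TR-FRET signal falls; plate controls were basal vehicle for no effect and high inhibitor control for full effect; nearly all actives have a fitted effect of over 50% in size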
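CHO cells stably expressing M1 receptor (2000/well, cultured 16–30 h) treated 30 min at 37C with compound plus low lithium. Cytosolic IP1 by TR-FRET (665/620 ratio and 620 channel) after 10 min lysis; AC50 by Hill fit.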
Lamin A splicing = LMNA splicing modulation; HeLa LMNA splicing GFP/RFP minigene ratio, 48 h; Potency, µM (series often up to 46.1 µM), inactives show at the highest dose ratio change, negative = inhibition, hits mostly inhibitors; 0.01% of 200,000 active; active = well fitted inhibition curve with a large enough effect in the signal ratio, with a control signal flat, not every such curve was filed as active; inconclusive = small, poorly fitted or top-dose-only effect, or effect the other way, or a change in a side signal; the % refers to the signal ratio
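S3 HeLa stable clones carrying a lamin A-EGFP splicing minigene plus DsRed2 were seeded at 600 cells/well in Opti-MEM with 2% FBS, pin-dosed and incubated 48 h at 37°C. Acumen cytometry (488 nm) gave the GFP/RFP total-intensity ratio.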
Luc counter = Kinase-Glo luciferase inhibition (counter-screen); 0.28% of 200,000 active; AID 1379; Q27757; Kinase-Glo luciferase, ATP luminescence, 8 min; Potency, µM (highest dose often 38.3 µM), for inactives: top-dose activity change, negative = inhibition, actives largely listed as inhibitors; active = well fitted curve in the direction sought with a large enough effect; inconclusive = small, poorly fitted or top-dose-only effect, or another doubt; inactive = no such curve, though single readings can be large; an effect the other way counts as inactive or inconclusive; note: nearly all actives have a fitted effect of over 60% in size
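Light output from Kinase-Glo luciferase with luciferin and 10 uM ATP in 50 mM imidazole pH 7.2, KCl, MgCl2, Tween 20, BSA; compound pin-delivered, 8-min ambient incubation, then luminescence read.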
* marks the source's active call; other numbers are inactive results; ? = inconclusive; / = no result shown; ! = a repeat was not active; [ ] = another dose, or the depositor's remark. In the library only some 9% were active in any assay of this set; here they are far more common. Unless noted, calls come from the whole dose curve; as a rule, active = well fitted inhibition curve with a large enough effect (not every such curve was filed as active); inconclusive = small, poorly fitted or top-dose-only effect, or another doubt; inactive = no such curve, though single readings can be large or run the other way. Unless noted, % is set by controls: 0 for no effect and ±100 for the full control effect; potency is the fitted concentration of half-maximal effect.

SMILES | HPGD block | ALDH1A1 inh | IMPase Li inh | Lamin A splicing | Luc counter
[N-]=[N+]=NCC(=O)c1c[nH]c(=O)[nH]c1=O | -13.4% | -5.6%[13.5 µM] | -6.2% | / | -12.4%[7.66 µM]
BrC(Br)Br | -1.8% | 0.7% | 8.5% | / | /
CC([C@H](O)c1ccccc1)N(C)C (stereo partly specified) | -1.1% | 20µM* | -3.4% | -9.9% | -4.5%
O=C(Cc1ccc(Cl)c(Cl)c1)N1CCCC[C@H]1CN1CCCC1 | -7.6% | 5.5% | 7.2% | / | -1.3%
CCOc1ccc(-n2nc3c(=S)[nH]nc(C)c3c2C)cc1 | 0.1% | 5.2% | 5.01µM* | 4.0% | -1.2%
Nc1nc2c(ncn2[C@@H]2O[C@H](CO)[C@@H](O)[C@@H]2O)c(=[SH+])[nH]1.O=[N+]([O-])c1ccc(O)[c]([Hg])c1 | 0.0251µM* | 0.0501µM* | 22.9% | / | 2.82µM*
CCn1cc(C(=O)N2CCCCC2)c2ccccc21 | / | ? | 4.6% | / | 4.2%
COc1ccc(/C=N/N=C(/N)N[N+](=O)[O-])c(OC)c1 | -28.7% | -1.1% | -7.7%[38.3 µM] | ? | 2.9%
Cc1cccc(C2=NCC(=O)N(CC(=O)NCc3ccco3)c3sc4c(c32)CCCC4)c1 | 28.2µM* | 20µM* | 38.1%[38.3 µM] | -3.9% | -4.3%
CN(C)[C@@H]1C(=O)C(C(N)=O)=C(O)[C@]2(O)C(=O)C3=C(O)c4c(O)cccc4[C@@](C)(O)[C@H]3[C@H](O)[C@@H]12 | ? | ? | -12.4% | ? | -3.2%[17.1 µM]
COc1ccc(CCNCc2ccccc2F)cc1OC | -5.7% | -2.8% | 5.1% | -14.9% | 0.5%
CCOCN(C(=O)CCl)c1c(C)cccc1CC | -5.1% | 31.6µM*! | -7.7% | -5.2% | -2.6%
O=C1NC(=S)N(c2ccccc2F)C(=O)/C1=C\c1cccs1 | 7.94µM* | 20µM* | -2.1% | ? | -1.2%
O=c1[nH]c(=S)n(C2CC2)c(O)c1/C=N/Nc1ccccc1 | -18.1% | 3.16µM* | 26.5% | ? | 1.0%
CCC(=NCCC(c1ccccc1)c1ccccc1)c1c(O)[nH]c(=O)[nH]c1=O | -12.1% | ? | 12.1% | ? | -2.8%
CCN1CCN(Cc2ccc(C)cc2)CC1 | -6.8% | ? | 2.5%[38.3 µM] | -1.0% | 2.7%
CCCC(=O)Cl | -1.7% | 4.4% | 18.1% | / | /
O=P(O)(OP(=O)(O)c1ccccc1)c1ccccc1 (tested in a mixture with another compound) | -8.6% | -0.1%[13.5 µM] | 5.2% | / | -3.5%[7.66 µM]
CCN(CC)CCNCC(=O)Nc1ccc(Cl)cc1C(=O)c1ccccc1 | -2.5% | ? | 39.2%[38.3 µM] | -1.4% | -1.4%
CCOc1cc2[nH]c(=S)n(CCCC(=O)N3CCC4(CC3)OCCO4)c(=O)c2cc1OCC | -20.6% | ? | 19.8%[38.3 µM] | -20.3% | 1.1%
O=C(O)[C@@H](Br)[C@H](Br)C(=O)O | -4.2% | 14.6%[13.5 µM] | -2.4% | / | -4.8%[7.66 µM]
Cn1c2c(c3ccccc31)CCNCC2 | -26.8% | -8.6% | -6.5% | / | 0.0%
CCC(Sc1ccccc1)C(=O)OC1CC2CCC(C1)N2C (stereo unspecified) | / | ? | 42.1% | / | /
CCN(CC)CCN=Cc1c(O)n(Cc2ccco2)c(=O)[nH]c1=O | / | 11.0% | / | / | /
CN(C)c1ccc(N=O)cc1 | -14.5% | 0.398µM* | 32.4% | / | /
SMILES | HPGD block | ALDH1A1 inh | IMPase Li inh | Lamin A splicing | Luc counter
O=C(O)Cn1cc(/C=C2\C(=O)NC(=O)N(Cc3ccco3)C2=O)c2ccccc21 | / | 8.91µM* | 7.0% | 26.9%[46 µM] | 0.1%
CN(C)CCCNCC(=O)Nc1ccc(Cl)cc1C(=O)c1ccccc1 | / | 2.82µM* | 13.9% | / | -3.2%
C=CC(=C)C | 1.9% | 17.1% | -9.6% | / | /
CCOC(=O)CN(C#N)c1nc(N(C)C)nc(N(C)C)n1 | / | 10µM* | 6.0% | / | 3.1%
CCOc1ccccc1OCCCCN1CCCC1 | -7.6% | 22.4µM* | 45.9%[38.3 µM] | -2.0% | -1.2%
O=C1NC(=O)C(=Cc2ccsc2)C(=O)N1 | / | -2.6% | -1.5% | / | -3.1%
O=c1c2ccccc2nc(CSc2ncnc3nc[nH]c23)n1-c1ccccc1 | -2.6% | ? | ? | ? | 2.4%
COc1ccc(NC(=O)c2cc([N+](=O)[O-])ccc2N2CCNCC2)cc1 | / | 8.91µM* | 7.4% | -3.2%[46 µM] | -0.8%
Cc1[nH]n(-c2ccccc2)c(=O)c1C(c1ccc([N+](=O)[O-])cc1)c1c(C)[nH]n(-c2ccccc2)c1=O | 28.2µM* | 12.6µM* | 16.3% | ? | -7.3%
O=C(N/N=C/C1C(=O)NC(=S)N(c2ccccc2)C1=O)c1cc(Br)c(O)c(Br)c1 (stereo unspecified) | / | 12.6µM* | 2.9% | / | 1.4%
O=C(NC1CN2CCC1CC2)c1ccc(-c2ccc([N+](=O)[O-])cc2)o1 (stereo unspecified) | -28.9% | 0.447µM* | 10.1% | -3.7% | 1.8%
Oc1cc(O)c2c(c1)OC(c1cc(O)c(O)c(O)c1)C(O)C2 (stereo unspecified) | 15.8µM* | ? | 1.8% | / | -13.0%
[O-]/[N+](=N\O)c1ccccc1 | 12.6µM* | 10µM* | 4.6% | / | /
CCn1cc(C(=O)O)c(=O)c2cc3c(cc21)OCO3 | -12.4% | -1.1% | 7.94µM*! | 1.7% | 13.8%
C[C@@H](O)CN(CCN(C[C@@H](C)O)C[C@@H](C)O)C[C@@H](C)O.O=[N+]([O-])O.[Cu] | 3.9% | ? | -15.8% | / | -0.7%[7.66 µM]
Nc1ccccc1O.O.O=C(O)[C@H]1[O][Sb][O][C@H]1C(=O)O | -5.6% | 3.16µM* | 6.9% | / | -3.9%[7.66 µM]
OC1(c2ccc(F)cc2)CC2CCC(C1)N2Cc1nnnn1C1CCCCC1 (stereo unspecified) | -6.0% | 0.631µM* | 12.9%[38.3 µM] | -1.1% | -2.4%
CC1CN=C(Nc2ccccc2)S1 (stereo unspecified) | 8.91µM* | -8.7% | -11.6% | -5.0% | 0.4%
NCCSC(c1ccccc1)c1ccccc1 | -8.3% | -11.9%[13.5 µM] | 4.2% | / | 0.1%[7.66 µM]
O=C1NC(=O)C(=CN2CCc3ccccc32)C(=O)N1 | -19.8% | 11.2µM* | -4.0% | -21.8% | -0.6%
O=C1OC(c2cc(I)c(O)c(I)c2)(c2cc(I)c(O)c(I)c2)c2ccccc21 | 11.2µM* | -4.2% | 23.2% | / | 2.2%[39.9 µM]
C=CCN1C(=O)/C(=C/c2cc(C)n(-c3ccccn3)c2C)C(=O)NC1=S | 12.6µM* | ? | 4.5% | 4.3% | 1.6%
C[C@@H]1CC[C@@]2(OC1)O[C@H]1[C@@H](O)[C@H]3[C@@H]4CC[C@H]5C[C@@H](O[C@@H]6O[C@H](CO)[C@H](O[C@@H]7O[C@H](CO)[C@@H](O)[C@H](O[C@@H]8OC[C@@H](O)[C@H](O)[C@H]8O)[C@H]7O[C@@H]7O[C@H](CO)[C@@H](O)[C@H](O[C@@H]8O[C@H](CO)[C@@H](O)[C@H](O)[C@H]8O)[C@H]7O)[C@H](O)[C@H]6O)[C@H](O)C[C@]5(C)[C@H]4CC[C@]3(C)[C@H]1[C@@H]2C | -4.6% | 20µM* | 25.5% | / | /
CNCCc1c[nH]c2ccc(O)cc12 | -5.0% | 1.9% | 6.4% | ? | -0.3%
O=C(O)c1cc[c]([Hg][S]c2ncnc3nc[nH]c23)cc1 | 0.224µM* | 0.891µM* | 8.4% | / | 0.0%[7.66 µM]
CC(C)(O)[C@@H]1[C@H]2OC(=O)[C@@H]1[C@]1(O)C[C@H]3O[C@]34C(=O)O[C@H]2[C@@]14C (tested in a mixture with another compound) | -8.5% | 8.5% | 25.7% | / | -0.5%
CSSC | -5.1% | 2.8% | 15.3% | / | /
